Bioassay records deposited in PubChem BioAssay by National Center for Advancing Translational Sciences (NCATS).
Hits are enriched below; roughly 7.3% of the tested compounds scored in any of these assays.
Rab9 prom act – activators of Rab9 promoter; Huh7 Rab9 promoter-luciferase reporter, luminescence, 24 h; Potency, µM (doses to about 9.22 µM), without a hit: at the highest dose activation, negative = inhibition, actives largely listed as activators; hit rate 2.8% among 320,000; AID 485297; further: % of control where 0% means no effect; nearly all actives have a fitted effect of over 60% in size
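Measured in stably transfected Huh7 cells bearing a Rab9 promoter–luciferase construct: 24 h compound treatment at 37 °C, followed by luminescence detection.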
NPC1 prom act – activators of NPC1 promoter. Huh7 NPC1 promoter luciferase reporter, 24 h. Potency, µM (top dose mostly 9.22 µM), inactives show at the highest dose activation, hits mostly activators. hit rate 2.4% among 320,000. AID 485313; further: % of control where 0% means no effect; nearly all actives have a fitted effect of over 60% in size
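Stably transfected Huh7 (NPC1 promoter→luciferase), 1500 cells/well in Opti-MEM + 10% FBS, 2 h settle, then compound 24 h at 37 °C. Luminescence after 10 min with Amplite reagent.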
ELG1 genotoxic – inducers of genotoxicity in HEK293T ELG1-luciferase cells | hit rate 1.3% among 330,000 | HEK293T ELG1-luciferase reporter, luminescence, 16 h | Potency, µM (doses to about 46 µM), without a hit: at the top dose activity change, positive = activation, usual class: activators; further: % of control where 0% means no effect; nearly all actives have a fitted effect of over 60% in size
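Step 1: seed 2,000 HEK293T ELG1-luciferase cells per well. Step 2: add compound or DMSO, incubate 16 hr at 37 °C. Step 3: ONE-Glo, 30 min at room temperature, read luminescence.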
FLuc modulator – counter-screen for miR-21 project: firefly luciferase inhibitors or activators; Potency, µM (series often up to 57.5 µM), for the others: at the highest dose activity change, negative = inhibition, usual class: inhibitors; AID 588342; hit rate 6.9% among 360,000; purified FLuc, Km substrates, luminescence inhibition;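 further: plate controls were vehicle for no effect and reference inhibitor for full effect; nearly all actives have a fitted effect of over 55% in size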
Target sequence (P08659 whole entry, looked up): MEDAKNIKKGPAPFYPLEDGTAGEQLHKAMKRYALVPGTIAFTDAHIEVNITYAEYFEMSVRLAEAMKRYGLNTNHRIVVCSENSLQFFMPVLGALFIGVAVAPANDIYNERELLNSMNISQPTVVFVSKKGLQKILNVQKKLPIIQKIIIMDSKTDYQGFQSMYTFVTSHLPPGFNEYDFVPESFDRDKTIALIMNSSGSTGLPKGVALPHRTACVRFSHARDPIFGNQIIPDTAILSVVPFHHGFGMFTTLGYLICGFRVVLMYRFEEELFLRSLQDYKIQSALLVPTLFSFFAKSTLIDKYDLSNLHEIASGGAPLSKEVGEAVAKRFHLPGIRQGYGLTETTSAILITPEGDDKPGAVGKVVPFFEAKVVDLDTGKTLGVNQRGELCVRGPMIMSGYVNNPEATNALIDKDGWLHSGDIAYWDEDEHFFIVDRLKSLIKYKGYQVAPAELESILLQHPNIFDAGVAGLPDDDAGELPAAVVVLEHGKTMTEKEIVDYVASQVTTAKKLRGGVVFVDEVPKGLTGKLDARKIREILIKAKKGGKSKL
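Biochemical qHTS of compounds, final roughly 60 µM downward over six points, against 10 nM purified firefly luciferase using Km concentrations of substrates (10 uM D-luciferin, 10 uM ATP) in Tris acetate pH 7.5 buffer; luminescence output.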
KinaseGlo FLuc – blocks Kinase-Glo luciferase, a counter-screen artifact; Kinase-Glo luciferase, ATP luminescence, 8 min; Potency, µM (series often up to 38.3 µM), for inactives: top-dose activity change, negative = inhibition, hits mostly inhibitors; hit rate 0.28% among 200,000; AID 1379; further: on the % scale 0 is the no-effect control and ±100 the full control effect; nearly all actives have a fitted effect of over 60% in size
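Luminescence was the read-out, taken after 8-minute incubation at ambient temperature. Luciferase turned over luciferin with 10 uM ATP in imidazole pH 7.2 buffer containing KCl, MgCl2, Tween 20 and BSA.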
SMN2 splice enh – enhancers of SMN2 splice variant expression; HEK293 SMN2-luciferase splicing reporter, luminescence, 30-36 h; Potency, µM (doses to about 46.1 µM), without a hit: top-dose activity change, positive = activation, most hits filed as activators; hit rate 2.8% among 210,000; AID 1458; further: % of control where 0% means no effect; nearly all actives have a fitted effect of over 55% in size
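HEK293 cells carry an SMN2 minigene-luciferase reporter in which exon 7 inclusion puts luciferase in frame. Cells were seeded at 2000 cells/well, attached for 10-12 hours, then exposed to compounds for 30-36 hours at 37C before ONE-Glo luminescence.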
* = called active by the depositor; [ ] = another dose, or the depositor's remark. The call rests on the fitted dose curve; in most records, active means well fitted curve in the direction sought with a large enough effect; inconclusive means small, poorly fitted or top-dose-only effect, or another doubt; inactive means no such curve, though single readings can be large; an effect the other way counts as inactive or inconclusive. Potency means the concentration at half of the fitted maximal effect.

How did CCNC(=O)c1ccc2c(c1)S(=O)(=O)c1ccccc1C2=O do in these assays?
Rab9 prom act: -6%; NPC1 prom act: 0%; ELG1 genotoxic: 7%; FLuc modulator: -2%; KinaseGlo FLuc: 1%; SMN2 splice enh: -1%

What do the screens show for `Cc1ccc(Nc2nnc(SCC(=O)N(C)C3CCS(=O)(=O)C3)s2)cc1` (centres undefined)?
Rab9 prom act: 25%; NPC1 prom act: 23%; ELG1 genotoxic: 12%; FLuc modulator: 8.5µM*; KinaseGlo FLuc: -2%; SMN2 splice enh: inconclusive

How did CC(C)c1ccc(CNc2ccc(N3CCOCC3)cc2)cc1 do in these assays?
Rab9 prom act: 3%; NPC1 prom act: 11%; ELG1 genotoxic: inconclusive; FLuc modulator: inconclusive; KinaseGlo FLuc: 1%; SMN2 splice enh: -58%

How did Cc1ccc(Nc2nnc(SCC(=O)c3ccc(O)cc3O)s2)cc1 do in these assays?
Rab9 prom act: -1%; NPC1 prom act: -2%; ELG1 genotoxic: 2%; FLuc modulator: 11µM*

Results for CC1=C(C(=O)OCc2ccccc2)C(c2ccc(C3CCCCC3)cc2)NC(=O)N1CCCCCC(=O)O (centres undefined) ?
KinaseGlo FLuc: -1%; SMN2 splice enh: -21%

What do the screens show for `COc1ccc(-n2c(C)cc(/C=C/c3nc(O)c([N+](=O)[O-])c(=O)[nH]3)c2C)cc1`?
Rab9 prom act: 10%; NPC1 prom act: -5%; ELG1 genotoxic: 3%; FLuc modulator: inconclusive; KinaseGlo FLuc: -2%; SMN2 splice enh: 5%

What do the screens show for `Oc1cc2c(cc1O)[C@@H](c1ccccc1)CNCC2`?
Rab9 prom act: -3%; NPC1 prom act: 0%; ELG1 genotoxic: -2%; FLuc modulator: 4.8µM*; KinaseGlo FLuc: 0%; SMN2 splice enh: -29%

Results for Cc1ccccc1OCc1nc(-c2ccc(Br)o2)no1 ?
Rab9 prom act: 8%; NPC1 prom act: 11%; ELG1 genotoxic: inconclusive; FLuc modulator: 17µM*; KinaseGlo FLuc: -5%; SMN2 splice enh: 11%

Results for COc1ccc(C(=O)NCC(=O)c2ccccc2)cc1 ?
Rab9 prom act: 3.5µM*; NPC1 prom act: 2.8µM*; ELG1 genotoxic: 9.2µM*; FLuc modulator: 12µM*

Results for N/C(=N\OC(=O)/C=C/c1ccccc1)c1ccncc1 ?
Rab9 prom act: 1.8µM*; NPC1 prom act: 3.2µM*; ELG1 genotoxic: inconclusive; FLuc modulator: 6µM*; KinaseGlo FLuc: -3%; SMN2 splice enh: 3%

What do the screens show for `CC1CCc2c(C(=O)Nc3cccc(-c4nn[nH]n4)c3)csc2C1` (centres undefined)?
Rab9 prom act: inconclusive; NPC1 prom act: 16%; ELG1 genotoxic: inconclusive; FLuc modulator: 2.7µM*

How did COc1ccc(OCC(=O)Nc2cccc(C(C)=O)c2)cc1 do in these assays?
Rab9 prom act: 7%; NPC1 prom act: 7%; ELG1 genotoxic: -2%; FLuc modulator: inconclusive; KinaseGlo FLuc: -4%; SMN2 splice enh: -23%

What do the screens show for `Cc1cc(C(=O)COC(=O)C2COc3ccccc3O2)c(C)n1CC1CCCO1` (centres undefined)?
Rab9 prom act: -8%; NPC1 prom act: 1%; ELG1 genotoxic: -1%; FLuc modulator: 4.8µM*; KinaseGlo FLuc: 2%; SMN2 splice enh: -4%

Results for Cc1ccc(NC(=O)C2CCCN(S(=O)(=O)c3cccc4nsnc34)C2)cc1C (centres undefined) ?
FLuc modulator: -4%; SMN2 splice enh: -9%

How did COCCn1c(=O)c(-c2cc(F)cc(F)c2)nc2cnc(Oc3cccc(Cl)c3)nc21 do in these assays?
KinaseGlo FLuc: -10%; SMN2 splice enh: -14%

How did COc1ccc(/C=N/Nc2cc(C)nc(-n3nc(C)cc3C)n2)cc1 do in these assays?
Rab9 prom act: -15%; NPC1 prom act: -3%; ELG1 genotoxic: -10%; FLuc modulator: 17µM*; KinaseGlo FLuc: -1%; SMN2 splice enh: -114%

Results for O=C(CSc1nnc(Nc2ccccc2F)s1)Nc1cccc(S(=O)(=O)N2CCCCC2)c1 ?
Rab9 prom act: 4%; NPC1 prom act: 1%; ELG1 genotoxic: 2%; FLuc modulator: 13µM*; KinaseGlo FLuc: -5%; SMN2 splice enh: 6%

How did CC(C)CN(CC(C)C)S(=O)(=O)c1ccc(C(=O)Nc2sc3c(c2C(N)=O)CCN(C(C)C)C3)cc1 do in these assays?
FLuc modulator: 0%
